# Source: the supplement of paper PMC6555819
# How the values were obtained:
# Test in all cases: PBM binding z-score (relative to random genomic background probes); higher = stronger binding; sequences stand for … in GC…GCGATTGACAGCGTAGAATGAAGG
# [1] = system: FXR:RXRa (NR concentration 270 nM, RXRa partner concentration 90 nM)
# Summary of the method: (§1)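 Ligand-free nuclear receptor dimers were applied to custom Agilent 4×180K protein-binding microarrays whose double-stranded probes carried direct-repeat seeds, single-nucleotide variants, half-site ablations and random human genomic background sequences in 34-nt variable regions. Incubation lasted 1 h. Binding z-scores were computed against the random background probes from regression-normalized fluorescence.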
# [2] = system: LXRa:RXRa (NR concentration 270 nM, RXRa partner concentration 90 nM)
# Summary of the method: as §1
# [3] = system: LXRa homodimer (NR concentration 270 nM)
# Summary of the method: as §1
# [4] = system: LXRb:RXRa (NR concentration 270 nM, RXRa partner concentration 90 nM)
# Summary of the method: as §1
# [5] = system: LXRb homodimer (NR concentration 270 nM)
# Summary of the method: as §1
# [6] = system: PPARa:RXRa (NR concentration 270 nM, RXRa partner concentration 90 nM)
# Summary of the method: as §1
# [7] = system: PPARg:RXRa (NR concentration 180 nM, RXRa partner concentration 90 nM)
# Summary of the method: as §1
# [8] = system: PPARg:RXRa 270nM:90nM, anti-RXR (NR concentration 270 nM, RXRa partner concentration 90 nM)
# Summary of the method: as §1
# [9] = system: PPARg:RXRa 30nM:10nM, anti-RXR (NR concentration 30 nM, RXRa partner concentration 10 nM)
# Summary of the method: as §1
# [10] = system: PPARg:RXRa 90nM:30nM, anti-RXR (NR concentration 90 nM, RXRa partner concentration 30 nM)
# Summary of the method: as §1
Sequence,PBM binding z-score [1],PBM binding z-score [2],PBM binding z-score [3],PBM binding z-score [4],PBM binding z-score [5],PBM binding z-score [6],PBM binding z-score [7],PBM binding z-score [8],PBM binding z-score [9],PBM binding z-score [10]
ATCTAAAGGTCGAAGGTGAGTATACCCACCCGAA,4.51,4.47,0.846,3.2,1.12,4.71,5.11,5.19,2.76,4.36
CGAACTAGGTCACGAGGACAGTGAAGAGGTTGGA,4.56,2.89,0.291,1.98,-0.399,5.33,8.72,7.24,5.15,6.84
TAGCCTAGGTCATTCAGGCGCCAGTATAGAAAGC,5.09,3.26,0.555,2.5,0.661,3.35,2.01,2.37,0.32,1.41
CCTACTGGGCCACGAAAGGTAATTGATTCAGTGA,-0.128,-0.227,-0.337,-0.403,-0.777,1.1,1.63,1.38,-0.0637,0.669
CGAACTACGTCACCAGGACAGTGAAGAGGTTGGA,-0.0876,-0.2,-0.121,-0.435,-0.676,-0.258,0.527,-0.464,0.0797,-0.46
CGAACTAGGTCACCACGACAGTGAAGAGGTTGGA,4.13,2.41,0.318,1.87,-0.171,5.18,8.44,7.14,4.87,6.86
AGTAGCAGGCCAAGGGTCACTCAAGATTAGTCCG,2.36,2.53,0.22,2.8,-0.43,4.63,7.54,7.15,6.3,7.51
ATATGTAGGTTAGGGTCATTCTGAAAGTAGGGAA,4.59,3.97,1.34,4.53,1.8,5.46,7.45,6.24,3.83,5.9
CGAGCTAGGTCAAAGGACAGTGAAAGGCGACGTA,4.09,2.67,-0.157,1.53,-0.726,3.86,5.44,6.04,3.68,5.95
ATATGTAGGTTACGGTCATTCAGAAAGTAGGGAA,2.04,2.49,1.64,1.74,1.02,4.35,7.06,5.67,3.24,5.02
ATCGAAAGGTCGAAGGTCAGTATACCCACCCGAA,5.6,4.68,1.05,4.53,0.966,5.61,6.96,6.43,3.83,5.97
CGAACTAGGTCAAAGGACAGTGCAAGGCGACGTA,4.07,2.5,0.126,1.63,-0.463,5.41,10.3,8.27,8.02,9.07
CGTCCAAGGTCAGATAGGTCAGTGAATGCCGAGT,5.44,3.81,1.77,3.45,0.397,4.33,2.66,3.09,0.662,1.9
CGAACTAGGTCACCAGGACAATGAAGAGGTTGGA,3.54,2.55,0.00967,1.74,0.0583,5.41,8.69,6.83,4.53,6.43
ATATGTAGGTTCGGGTCATTCAGAAAGTAGGGAA,3.32,2.84,1.01,3.38,1.52,4.37,4.22,4.12,1.6,3.34
TCTAGCTGGTCAAAGGTCACACACTCGAAATGCG,5.6,6.17,3.41,5.31,0.629,6.34,10.5,9.37,9.91,10.1
CAAACTAGGTCAAAGGTCAAAGTAGAGCCAACCA,8.58,7.15,5.51,7.55,2.88,7.99,13.8,11.5,13,13.8
CGAACTAGGTCAACGACAGTGAATCTCCGCACGC,3.59,2.08,0.0952,1.47,-0.0209,4.54,7.37,6.13,3.91,5.64
TCTCGGAGGTCACGAAGGTCAGAGCTTTCCAGAG,7.49,6.31,3.52,5.6,0.683,6.27,7.7,7.54,4.57,6.59
TTACAAAGGTGAGCTGAGGTCGTTGATCCAACTC,2.66,3.19,-0.299,1.68,-0.674,2.86,1.57,2.39,0.713,1.38
ATATGTTGGTTAGGGTCATTCAGAAAGTAGGGAA,4.81,4,1.67,4.72,2.36,4.86,3.15,3.69,1.7,2.88
ATATGTAGGTTACGTCCGGGTCATTCAGGCTATG,2.37,4.62,1.21,3.12,0.722,4.6,5.86,5.24,2.88,4.48
CGAACTAGGGCAAAGGACAGTGAAAGGCGACGTA,-0.161,-0.272,-0.336,-0.481,-1.45,3.45,9.04,7.51,8.13,8.74
CGAACTAAGTCATTGACAGGACAGTGAATAGTAA,-0.324,-0.239,-0.0692,-0.347,-0.466,-0.0981,0.241,0.0844,-0.211,-0.239
